ALR H2O2 inh: human ALR oxidase inhibition via reduced H2O2; P55789; AID 485317; 3.8% of 290,000 active; purified ALR, DTT oxidation, H2O2 HRP-luminol luminescence; inhibition, % (concentration not given with the values);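 active = mean replicate inhibition above about 79%, with every replicate also reaching it, limit read from the data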
HDAC3 inh: blocks human histone deacetylase 3 | recombinant HDAC3, fluorogenic peptide/trypsin coupled, fluorescence | inhibition, % at 8.3 µM | 0.15% of 320,000 active | AID 2718; in the data active = inhibition above about 26%, passing the limit was not always enough
GC-A act: GC-A (human) enzyme activation; 0.14% of 370,000 active; P16066; activation, % at 10 µM; HEK293 GC-A cells, cGMP TR-FRET, EC30 ANP; 0% at EC30 ANP, 100% saturating ANP; in the data active = activation above about 40%
NPR2 activator: GC-B (human) receptor activation. P20594. HEK293-GC-B cells, CNP EC30, cGMP TR-FRET; 0% at EC30 CNP, 100% saturating CNP. activation, % at 10 µM. 0.11% of 370,000 active. AID 1920062;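 active = activation at 10 µM reaching about 35% in either raw or pattern-adjusted values, limit read from the data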
An asterisk follows results filed as active. Only a selection was taken, and hits are over-represented in it overall.

For O=C1CSC(c2cccc([N+](=O)[O-])c2)N1c1ccc(O)cc1 (stereo not given) the results were ALR H2O2 inh -1.3, HDAC3 inh 1.5, GC-A act 2.4 and NPR2 activator 6.8.
`O=C1C=C(c2cccc3c2Oc2ccccc2S3)C[C@@H](c2ccc3c(c2)OCO3)C1` gave GC-A act 13.5 and NPR2 activator 18.7.
COCCCn1c(=O)/c(=C\c2cccc(OC)c2OC)s/c1=C(/C#N)C(=O)Nc1ccc(C(=O)O)cc1 was read as ALR H2O2 inh 97.5*, HDAC3 inh 11.5, GC-A act -5.2 and NPR2 activator -6.8.
Screening COc1ccc(S(=O)(=O)NCCSCc2ccccc2C)cc1Br returned ALR H2O2 inh 97.9*, HDAC3 inh 6.0, GC-A act 1.1 and NPR2 activator 2.4.
For COC(=O)c1ccc(NC(=O)c2ccc(C)cc2)o1 the results were ALR H2O2 inh 98.2*, HDAC3 inh 3.8, GC-A act 3.0 and NPR2 activator 6.1.
`COc1ccc(/C=N/NC(=O)c2[nH]c3ccc(Br)cc3c2-c2ccccc2)c(C(=O)O)c1OC` gave HDAC3 inh -1.8, GC-A act -6.9 and NPR2 activator -0.7.
Screening COc1ccc(-c2nnc(SCC(=O)Nc3ncc(C)s3)n2-c2ccccc2)cc1OC returned ALR H2O2 inh -4.1, HDAC3 inh 2.9, GC-A act -7.2 and NPR2 activator -7.5.
For COc1ccc(-c2nc(CS(=O)(=O)CC(=O)NCCCN3CCN(C)CC3)c(C)o2)cc1 the results were ALR H2O2 inh 98.9*, HDAC3 inh -1.2, GC-A act -2.8 and NPR2 activator 3.7.
Screening NC(=O)CSc1nnc(SCc2ccc(F)cc2)s1 returned ALR H2O2 inh -2.7, HDAC3 inh -16.4, GC-A act 0.8 and NPR2 activator -2.3.
`COc1cc(/C=C2\SC(=S)N(NS(=O)(=O)c3ccc(C)cc3)C2=O)ccc1O` gave ALR H2O2 inh 99.2*, GC-A act -4.8 and NPR2 activator -11.4.
COc1cc(/C=C2/SC(=S)N(c3c(C)n(C)n(-c4ccccc4)c3=O)C2=O)ccc1O was read as ALR H2O2 inh 89.7*, HDAC3 inh 6.7, GC-A act -4.7 and NPR2 activator -2.3.
O=C(Nc1cc(Cl)ccc1Cl)c1ccco1 was read as ALR H2O2 inh -11.5, HDAC3 inh -10.4, GC-A act -0.4 and NPR2 activator -0.7.
`Cc1ccc(OCC(=O)Nc2ccon2)c([N+](=O)[O-])c1` gave ALR H2O2 inh 0.3, HDAC3 inh -2.1, GC-A act 2.5 and NPR2 activator -4.2.
O=C(C(Br)=Cc1ccccc1)c1ccccc1 was read as GC-A act 7.5 and NPR2 activator 5.5.
`Oc1cccc2cnccc12` gave ALR H2O2 inh 99.0*, HDAC3 inh -4.7, GC-A act -2.5 and NPR2 activator 1.6.
Screening NS(=O)(=O)c1ccc(SCc2ccccc2)nc1 returned ALR H2O2 inh -0.9, HDAC3 inh -6.6, GC-A act 4.4 and NPR2 activator 1.2.
CCOC(=O)N1CCN(C(=O)C[C@H]2C[C@@]3(C(=O)OC)C(=C[C@H](C(C)(C)C)O[C@@H]3C)N(Cc3ccco3)C2=O)CC1 was read as GC-A act -5.0 and NPR2 activator -1.1.
Screening O=C(Nc1ccc(C(=O)O)cc1)Nc1ccc(F)cc1F returned ALR H2O2 inh 4.0, HDAC3 inh 6.1, GC-A act 2.6 and NPR2 activator 0.1.
For O=[N+]([O-])c1cc(Cl)ccc1-c1nc(-c2ccccc2)no1 the results were ALR H2O2 inh -32.2, HDAC3 inh 1.1, GC-A act 25.7 and NPR2 activator 0.6.
CCC(=O)NNC(=S)NC(=O)c1ccc(C)cc1 was read as ALR H2O2 inh 98.6*, HDAC3 inh 3.8, GC-A act 4.7 and NPR2 activator 4.8.
Screening O=C(CN1C2=NCCN2c2ccccc21)C12CC3CC(CC(C3)C1)C2 returned ALR H2O2 inh 98.4*, HDAC3 inh 2.8, GC-A act -0.4 and NPR2 activator -6.4.
Screening C[C@H]1[C@H](c2ccccc2)Oc2ccc(Cl)cc2S(=O)(=O)N1C[C@@H]1CCCN1C(=O)OC(C)(C)C returned GC-A act -0.8 and NPR2 activator -1.3.
For Cc1ccc(C(=O)Nc2nc(-c3ccccn3)cs2)s1 the results were ALR H2O2 inh 86.9*, HDAC3 inh 2.0, GC-A act 1.2 and NPR2 activator 1.6.
Screening Nn1c(SCC(=O)Nc2ccc(OCc3ccccc3)cc2)nnc1-c1cc(-c2ccc(F)cc2)n[nH]1 returned GC-A act -3.4 and NPR2 activator -3.0.
Screening CCC(C)n1nnc2c(=O)oc3ccccc3c21 (stereo not given) returned ALR H2O2 inh -0.1, HDAC3 inh 2.2, GC-A act 2.9 and NPR2 activator -1.0.

Assay outcomes from PubChem BioAssay.
